Most compounds without a hit are left out; they make up all but 2.3% or so of the library.
M1 ag parental = nonselective activator or artifact in parental CHO-K1 cells | Fluo-8 calcium fluorescence; scaled to maximal ATP response, vehicle zero | activation, % at 3 µM | actives 0.48% (n = 360,000) | AID 602248; in the data active = activation above about 15%;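 also: untransfected CHO-K1 host cells lacking M1 receptor as counterscreen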
CHRM1 antagonist = antagonists of human M1 muscarinic receptor | actives 1.3% (n = 360,000) | CHO-K1 hM1, Fluo-8 calcium fluorescence, ACh EC80 antagonist | P11229 | inhibition, % at 3 µM;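 active = percent inhibition above its own plate's cutoff, namely the mean of that plate's compound wells plus 3 SD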;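 also: peak over basal fluorescence ratio during 140 s after agonist addition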
Target sequence (P11229 whole entry, looked up): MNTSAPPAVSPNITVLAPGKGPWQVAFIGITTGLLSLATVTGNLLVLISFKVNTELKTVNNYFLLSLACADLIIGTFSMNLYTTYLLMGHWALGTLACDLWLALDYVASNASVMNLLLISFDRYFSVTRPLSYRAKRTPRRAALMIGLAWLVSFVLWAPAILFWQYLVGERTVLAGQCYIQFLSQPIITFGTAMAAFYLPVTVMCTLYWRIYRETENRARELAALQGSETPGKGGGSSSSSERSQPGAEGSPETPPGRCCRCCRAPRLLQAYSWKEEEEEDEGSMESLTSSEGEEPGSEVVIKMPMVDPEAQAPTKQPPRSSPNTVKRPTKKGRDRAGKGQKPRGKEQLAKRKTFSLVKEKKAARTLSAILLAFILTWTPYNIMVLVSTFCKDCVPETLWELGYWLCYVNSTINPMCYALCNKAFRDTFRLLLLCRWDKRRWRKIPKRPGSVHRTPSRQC
CHO-K1 Ca antag = counter-screen for M1 antagonists: effect in parental CHO-K1 cells | actives 0.6% (n = 360,000) | inhibition, % at 3 µM | ATP-induced calcium, Fluo-8 fluorescence;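 active = inhibition above a per-plate cutoff, the plate's mean sample inhibition plus 3 SD, cut at about 24% in these data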
M1 PAM = human CHRM1 positive allosteric modulation. CHO-K1 hM1, Fluo-8 calcium fluorescence, ACh EC20; 0% = ACh EC20, 100% = maximal ACh. activation, % at 3 µM. actives 0.088% (n = 360,000); in the data active = activation above about 19%, passing the limit was not always enough
CHRM1 agonist = human M1 muscarinic receptor agonism. P11229. CHO-K1 hM1, Fluo-8 calcium fluorescence, agonist mode; 0% DMSO, 100% acetylcholine EC100. activation, % at 3 µM. actives 0.33% (n = 360,000);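 active = activation above the run's mean compound activation plus 3 SD, cut at about 16% in these data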;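 also: peak over basal fluorescence ratio within a 140 s kinetic read after compound addition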
CHO-K1 Ca PAM = M1 PAM counterscreen hit in parental CHO-K1 cells. AID 602247. ATP EC20, Fluo-8 calcium fluorescence; 0% at ATP EC20, 100% at ATP max. activation, % at 3 µM. actives 0.02% (n = 360,000);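 active = activation above the run cutoff, the mean activation of all test compounds plus 3 SD, cut at about 40% in these data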;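 also: peak over basal fluorescence ratio in a 140 s read after ATP addition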
Each line names hits and unclear results; the compound was inactive in the other large screens; ! = not confirmed by another sample.

COc1ccccc1NC(=O)CSc1nc(O)c(Cc2ccccc2)c(=O)[nH]1	none
Cc1cc(=O)[nH]c(N/N=C/c2ccc(OC(=O)c3cccnc3)cc2)n1	none
CN(C)CCC(O)(c1ccccc1)c1ccccc1Cl (stereo unspecified)	CHRM1 antagonist 37.8
COc1ccc(CN2CCC(Cc3ccccc3)CC2)cc1OC	none
CN(C)/C=C1\C=C2C(=O)c3ccccc3N2C1=O	M1 ag parental 165, CHO-K1 Ca antag 41, CHRM1 agonist 141
N=C1/C(=C/c2coc3ccccc3c2=O)C(=O)N=C2SC(c3ccco3)=NN12	M1 ag parental 62.8, CHRM1 antagonist 51.9, CHO-K1 Ca antag 33.6, CHRM1 agonist 85.1
O=S(=O)(c1ccc(NC(=S)NCc2cccnc2)cc1)N1CCCCC1	CHRM1 antagonist 44
CC1(C)CC(=O)C=C(Nc2ccc(O)c(C(=O)O)c2)C1	M1 PAM 30
CC(Sc1ccc(Cl)cc1)C(=O)Nc1ccc(S(=O)(=O)N2CCOCC2)cc1 (stereo unspecified)	CHRM1 agonist 22.4
O=C(O)c1ccc2c(c1)C(=O)N(N1C(=O)c3ccccc3C1=O)C2=O	none
CCN(CC)S(=O)(=O)c1cccc(C(=O)OCC(=O)c2ccc3c(c2)OCCO3)c1	none
COc1cccc(C(=O)c2c(C)c(CCC#N)n3ccccc23)c1	M1 ag parental 25
COc1ccccc1CN1C[C@@H]2C[C@@H](c3[nH]c4c(C)cccc4c3C)N3CCC[C@@]23C1=O	M1 ag parental 15
COC(=O)C1=C(C)OC(N)=C(C#N)C1c1cc2cc(C)ccc2nc1Cl (stereo unspecified)	CHRM1 agonist 24
c1ccc(CCNCCOc2ccccc2)cc1	M1 ag parental 15.1
CS(=O)(=O)N(CC(=O)NC1CCCC1)c1ccc2c(c1)OCCO2	CHRM1 antagonist 35
O=C(/C=C/c1ccc(Cl)c([N+](=O)[O-])c1)Nc1ccc(NC(=O)c2ccco2)cc1	none
COc1ccc(C(CCNCc2ccc(N(C)C)cc2)C(C)C)cc1 (stereo unspecified)	CHRM1 antagonist 39.2, CHO-K1 Ca antag 27.9
CCOC(=O)c1cc2sccc2n1CC(=O)Nc1ccc(OC)cc1	none
Cc1ccc(-n2ncc(C#N)c2/N=C/N2CCN(C)CC2)cc1	none
Cc1cc(C)n(Cc2cccc(C(=O)N/N=C/c3cccnc3)c2)n1	none
Cc1ccc(OCC(=O)NNC(=O)c2ccccc2OCc2c(C)noc2C)cc1	none
OC(CNCCc1ccc(C(F)(F)F)cc1)COC(c1ccccc1)c1ccccc1 (stereo unspecified)	CHRM1 antagonist 76
Cc1ccccc1Nc1nc(N)nc(CN(C)Cc2ccccc2Cl)n1	none
COC1=CC(=NCl)C=CC1=NCl	none
CCOC(=O)c1c(C)oc2ccc(NS(=O)(=O)c3ccc(C(=O)O)cc3)cc12	none
CC1=C(C#N)C(C(F)(F)F)(C(F)(F)F)N=C(c2ccco2)N1	M1 ag parental 15.8
C[C@@H]1CN([C@H](C)CO)C(=O)CCCn2nncc2CO[C@H]1CN(C)Cc1ccccc1	none
COc1cccc(S(=O)(=O)Nc2ccc(C(=O)Nc3ccncc3)cc2)c1	none
CCCSc1nnc(NC(=O)Nc2ccc(F)cc2)s1	CHO-K1 Ca antag 24.1
CC(C)(C)Cc1c(-c2ccccc2)nc2ccc(Cl)cn12	CHRM1 antagonist 27
COC(=O)CCCC(=O)NC1CCCc2c1cnn2-c1ccc(F)cc1F (stereo unspecified)	none
C#CC(=O)CC1(CN(Cc2ccccc2)C(=O)OC(C)(C)C)CCCCC1	CHRM1 antagonist 33.8
COc1ccc(CCN2C(=NC(=O)C(C)C)SC3CS(=O)(=O)CC32)cc1OC (stereo unspecified)	none
COc1ccc(/C=C/CN2CCC(CO)(Cc3ccccc3Cl)CC2)cc1	CHRM1 antagonist 31
O=C(NCc1cccs1)c1ccc(S(=O)(=O)N2CCOCC2)cc1	none
CCn1c(SCC(=O)Nc2ccc(OC)cc2OC)nc2nc3c(cc2c1=O)COC(C)(C)C3	none
COc1ccc(CCNC(=O)CSc2nc(=O)n3cc(C)ccc3n2)cc1OC	none
CCCC[C@@H]1CNC(=S)N1CCCC	none
COc1ccc(C(=O)COC(=O)c2cnc(C)cn2)cc1OC	none
CC(Oc1ccccc1)C(=O)Nc1ccc(S(=O)(=O)N2CCCC2)cc1 (stereo unspecified)	none
COC(=O)c1nn(-c2ccc(OC)cc2)c(=O)cc1NN	CHRM1 antagonist 59.0
COc1ccc(N2CCN(C(=S)Nc3ccccc3)CC2)cc1	none
O=C(Nc1ccc(S(=O)(=O)Nc2ccccc2)cc1)c1ccc(CN2CCOCC2)cc1	none
COc1ccc(C2NC(=O)C(C#N)=C(S)N2c2cccc(C)c2)cc1OC (stereo unspecified)	M1 ag parental 16.1
CCN1CCCC1CNCc1ccccc1OCc1ccc(F)cc1 (stereo unspecified)	CHRM1 antagonist 31.7
CCOc1ccc(-c2cc(C(=O)OC)nc3c2c(=O)n(C)c(=O)n3C)cc1	none
Cc1[nH]c(=S)[nH]c(=O)c1Cc1ccccc1	none
N#CC1=C(N)Oc2n[nH]c(-c3ccccc3)c2C1c1cccnc1 (stereo unspecified)	none
C=C(C)CSc1nc2sc3c(c2c(=O)n1-c1ccccc1)CCN(C)C3	CHRM1 antagonist 36
COC1CCN(C(=O)c2ccc(OC3CCN(CCc4ccccc4)CC3)cc2)CC1	none
Cc1cccc2c1N(CCCOc1ccccc1)C(=O)C2=O	CHRM1 agonist 20
Cc1ccc(CN2CCN(/N=C\C=C\c3ccccc3)CC2)cc1	none
Cc1noc(C)c1NC(=O)N(C)C[C@H]1OCc2cnnn2CCCC(=O)N([C@H](C)CO)C[C@H]1C	M1 PAM 27
CCO[C@H]1OC(C(=O)NCc2ccccc2)=C[C@@H](c2ccc3c(c2)OCO3)[C@@H]1CCCO	CHRM1 agonist 18
COc1ccc(C(=O)NNC(=O)c2ccc(C(C)(C)C)cc2)cc1	none
CCOc1ccc(NC(=O)COc2ccc(C(=O)NCCc3ccccc3)cc2)cc1	CHO-K1 Ca antag 29
CC(C)c1cc(N2CCC(=O)NC2=O)cc(C(=O)O)c1O	M1 ag parental 18
COC(=O)c1cc(Br)c(N)cc1OC	none
CCCCN1C(=O)C(CC(=O)NCCCCc2ccccc2)CC(C(=O)N(C)C)=C1C (stereo unspecified)	none
COc1ccc(-c2nnc(SCC(=O)Nc3ccccc3)n2C)cc1	CHRM1 antagonist 13

Assay outcomes: PubChem BioAssay, The Scripps Research Institute Molecular Screening Center
